Read-out in test [1]: TIMP metallopeptidase inhibitor 1 (TIMP1), TIMP1 (gene 7076)
The test is described as follows: BSK_hDFCGF_TIMP1: BioMAP Diversity Plus: hDFCGF Assay for TIMP metallopeptidase inhibitor 1 (TIMP1) Biomarker Activity (AID 2283062). The note with it: primary human foreskin fibroblasts; actives raise or lower the signal. An outline of the steps:
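Primary human foreskin fibroblasts in the hDFCGF system were dosed with compound for 24 h, then TIMP-1 was measured by ELISA. Activity was fitted bidirectionally relative to DMSO control; parallel SRB staining assessed cytotoxicity.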

Read-out in test [2]: Monokine induced gamma interferon (MIG), CXCL9 (gene 4283)
The test can be described thus: BSK_hDFCGF_MIG: BioMAP Diversity Plus: hDFCGF Assay for Monokine induced gamma interferon (MIG) Biomarker Activity (AID 2283063). The following applies: primary human foreskin fibroblasts; actives raise or lower the signal. The method, boiled down:
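ELISA read-out of MIG from primary human dermal fibroblasts 24 h post-dosing. Gain or loss of signal fitted bidirectionally, DMSO as baseline.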

Read-out in test [3]: Matrix Metallopeptidase 1 (MMP1), MMP1 (gene 4312)
The test is described as follows: BSK_hDFCGF_MMP1: BioMAP Diversity Plus: hDFCGF Assay for Matrix Metallopeptidase 1 (MMP1) Biomarker Activity (AID 2283064). The note with it: primary human foreskin fibroblasts; actives raise or lower the signal. An outline of the steps:
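hDFCGF primary fibroblasts (human foreskin); chemical added; 24 h; MMP1 by ELISA; bidirectional fit vs DMSO.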

Read-out in test [4]: Vascular cell adhesion molecule 1 (VCAM1), VCAM1 (gene 7412)
The test is described as follows: BSK_hDFCGF_VCAM1: BioMAP Diversity Plus: hDFCGF Assay for Vascular cell adhesion molecule 1 (VCAM1) Biomarker Activity (AID 2283065). The note with it: primary human foreskin fibroblasts; actives raise or lower the signal. An outline of the steps:
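Primary human foreskin fibroblasts (hDFCGF system) were dosed with chemical and VCAM-1 was measured by ELISA 24 h later. Bidirectional curve fitting used DMSO as negative control and activity baseline.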

Read-out in test [5]: Plasminogen activator inhibitor-1 (PAI1), SERPINE1 (gene 5054)
The test can be described thus: BSK_hDFCGF_PAI1: BioMAP Diversity Plus: hDFCGF Assay for Plasminogen activator inhibitor-1 (PAI1) Biomarker Activity (AID 2283066). The note with it: primary human foreskin fibroblasts; actives raise or lower the signal. The method, boiled down: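 Primary dermal fibroblasts (human foreskin), hDFCGF system; compound 24 h; PAI-1 by ELISA; bidirectional fit vs DMSO control.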

Read-out in test [6]: Intercellular Adhesion Molecule 1 (ICAM1), ICAM1 (gene 3383)
The test can be described thus: BSK_KF3CT_ICAM1: BioMAP Diversity Plus: KF3CT Assay for Intercellular Adhesion Molecule 1 (ICAM1) Biomarker Activity (AID 2283067). The note with it: primary human keratinocytes with fibroblasts; actives raise or lower the signal. The method, boiled down: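 Human keratinocyte plus foreskin fibroblast primary co-culture was exposed to chemical for 24 h. ICAM-1 was then quantified by ELISA, and the data were fit bidirectionally against DMSO as the negative control and baseline.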

Read-out in test [7]: Interferon-gamma inducible Protein 10 (IP10), CXCL10 (gene 3627)
The test is described as follows: BSK_KF3CT_IP10: BioMAP Diversity Plus: KF3CT Assay for Interferon-gamma inducible Protein 10 (IP10) Biomarker Activity (AID 2283068). The note with it: primary human keratinocytes with fibroblasts; actives raise or lower the signal. An outline of the steps:
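Human keratinocyte plus foreskin fibroblast primary co-culture exposed to test chemical for 24 h; IP-10 measured by ELISA. Concentration-response fitted bidirectionally against DMSO control as baseline.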

Test [8] is described as follows: BSK_KF3CT_SRB: Viability Assessment in the BioMAP Diversity Plus: KF3CT Assay (AID 2283069).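 Also: total protein by sulforhodamine B staining as a cytotoxicity measure; read 24 h after compound addition; fitted for both signal gain and loss against DMSO baseline.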 The following applies: primary human keratinocytes with fibroblasts. An outline of the steps: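 Keratinocytes co-cultured with foreskin fibroblasts (human primary); chemical added, 24 h; fix 10% TCA, stain 0.1% SRB, A560. Bidirectional fit vs DMSO.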
Read-out in test [9]: Interleukin-1 alpha (IL1a), IL1A (gene 3552)
The test is described as follows: BSK_KF3CT_IL1a: BioMAP Diversity Plus: KF3CT Assay for Interleukin-1 alpha (IL1a) Biomarker Activity (AID 2283070). The note with it: primary human keratinocytes with fibroblasts; actives raise or lower the signal. An outline of the steps:
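Chemicals were dosed onto co-cultured human keratinocytes and foreskin fibroblasts, IL-1a was quantified by ELISA at 24 h, and activity was fitted in both directions relative to DMSO controls.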

Read-out in test [10]: TIMP metallopeptidase inhibitor 2 (TIMP2), TIMP2 (gene 7077)
The test can be described thus: BSK_KF3CT_TIMP2: BioMAP Diversity Plus: KF3CT Assay for TIMP metallopeptidase inhibitor 2 (TIMP2) Biomarker Activity (AID 2283071). The note with it: primary human keratinocytes with fibroblasts; actives raise or lower the signal. An outline of the steps: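 Cells: human keratinocytes co-cultured with foreskin fibroblasts. Treat with chemical, 24 h. Measure TIMP-2 by ELISA; fit curves bidirectionally vs DMSO baseline.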

Read-out in test [11]: Transforming growth factor beta 1 (TGFb1), TGFB1 (gene 7040)
The test can be described thus: BSK_KF3CT_TGFb1: BioMAP Diversity Plus: KF3CT Assay for Transforming growth factor beta 1 (TGFb1) Biomarker Activity (AID 2283072). The note with it: primary human keratinocytes with fibroblasts; actives raise or lower the signal. The method, boiled down: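 Primary human skin cells (keratinocytes, foreskin fibroblasts) were co-cultured, exposed to test chemical and sampled at 24 h. TGF-b1 levels were measured by ELISA and fitted bidirectionally relative to DMSO.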

Read-out in test [12]: C-C motif chemokine 2 (Homo sapiens) (UniProt P13500)
The test can be described thus: BSK_KF3CT_MCP1: BioMAP Diversity Plus: KF3CT Assay for Monocyte Chemoattractant Protein 1 (MCP1/CCL2) Biomarker Activity (AID 2283073). The following applies: primary human keratinocytes with fibroblasts; actives raise or lower the signal. The method, boiled down:
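Human keratinocyte plus foreskin fibroblast primary co-culture exposed to chemical for 24 h. MCP-1 levels measured by ELISA. Bidirectional curve fitting relative to DMSO negative control as baseline.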

Read-out in test [13]: Matrix Metallopeptidase 9 (MMP9), MMP9 (gene 4318)
The test is described as follows: BSK_KF3CT_MMP9: BioMAP Diversity Plus: KF3CT Assay for Matrix Metallopeptidase 9 (MMP9) Biomarker Activity (AID 2283074). The note with it: primary human keratinocytes with fibroblasts; actives raise or lower the signal. The method, boiled down: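 Human keratinocyte/foreskin fibroblast co-culture; compound added; 24 h; MMP-9 by ELISA; bidirectional fit vs DMSO baseline.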

Read-out in test [14]: CD40, CD40 (gene 958)
The test can be described thus: BSK_LPS_CD40: BioMAP Diversity Plus: LPS Assay for CD40 Biomarker Activity (AID 2283076). The note with it: primary human HUVEC with PBMC; actives raise or lower the signal. An outline of the steps:
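Primary human umbilical vein endothelial cells co-cultured with peripheral blood mononuclear cells, LPS-stimulated, were dosed with chemical and read 24 h later. CD40 levels were measured by ELISA and fitted bidirectionally against DMSO as negative control and baseline.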

Read-out in test [15]: E-selectin (Homo sapiens) (UniProt P16581)
The test is described as follows: BSK_LPS_Eselectin: BioMAP Diversity Plus: LPS Assay for Eselectin Biomarker Activity (AID 2283077). The following applies: primary human HUVEC with PBMC; actives raise or lower the signal. The method, boiled down: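 Human umbilical vein endothelial cells co-cultured with peripheral blood mononuclear cells under LPS stimulation; E-selectin measured by ELISA 24 h after chemical dosing. Activity fitted bidirectionally against DMSO as negative control and baseline.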

Read-out in test [16]: Interleukin-8 (IL8), CXCL8 (gene 3576)
The test is described as follows: BSK_LPS_IL8: BioMAP Diversity Plus: LPS Assay for Interleukin-8 (IL8) Biomarker Activity (AID 2283078). The following applies: primary human HUVEC with PBMC; actives raise or lower the signal. The method, boiled down:
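Human umbilical vein endothelial cells co-cultured with PBMC were stimulated with LPS; IL-8 levels were measured by ELISA 24 h after chemical dosing. Activity was fitted bidirectionally against DMSO as negative control and baseline.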

Test [17] can be described thus: BSK_LPS_SRB: Viability Assessment in the BioMAP Diversity Plus: LPS Assay (AID 2283079).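 Also: total protein by sulforhodamine B absorbance as a cytotoxicity measure; measured one day after compound addition; fitted in both directions against DMSO so loss or gain of signal counts.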 The following applies: primary human HUVEC with PBMC. The method, boiled down: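 Human umbilical vein endothelial cells co-cultured with PBMC (LPS system) were dosed for 24 h. Total protein was stained with 0.1% sulforhodamine B after 10% TCA fixation, read at 560 nm, and fitted bidirectionally against DMSO baseline.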

Read-out in test [18]: Interleukin-1 alpha (IL1a), IL1A (gene 3552)
The test can be described thus: BSK_LPS_IL1a: BioMAP Diversity Plus: LPS Assay for Interleukin-1 alpha (IL1a) Biomarker Activity (AID 2283080). The note with it: primary human HUVEC with PBMC; actives raise or lower the signal. An outline of the steps:
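Human umbilical vein endothelial cells co-cultured with peripheral blood mononuclear cells were LPS-stimulated and exposed to test chemicals for 24 h. IL-1 alpha was quantified by ELISA, with bidirectional curve fitting against DMSO as the negative control and baseline.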

Read-out in test [19]: Monocyte Chemoattractant Protein-1 (MCP1), CCL2 (gene 6347)
The test can be described thus: BSK_LPS_MCP1: BioMAP Diversity Plus: LPS Assay for Monocyte Chemoattractant Protein-1 (MCP1) Biomarker Activity (AID 2283081).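 As to AC50: co-culture stimulated with LPS; secreted MCP-1 protein quantified by ELISA in culture supernatant.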 The following applies: primary human HUVEC with PBMC; actives raise or lower the signal. The method, boiled down:
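HUVEC plus PBMC co-culture (human primary cells, LPS system) exposed to test chemical for 24 h; MCP-1 measured by ELISA. Bidirectional curve fitting against DMSO baseline; parallel SRB total-protein staining flags overt cytotoxicity.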

Read-out in test [20]: urokinase plasminogen activator (uPA), PLAU (gene 5328)
The test can be described thus: BSK_KF3CT_uPA: BioMAP Diversity Plus: KF3CT Assay for urokinase plasminogen activator (uPA) Biomarker Activity (AID 2283075). The following applies: primary human keratinocytes with fibroblasts; actives raise or lower the signal. An outline of the steps:
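ELISA readout of uPA, analyzed for signal gain or loss relative to DMSO, from a human primary keratinocyte–foreskin fibroblast co-culture measured 24 h after chemical treatment.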

Active and inactive are the calls of the source. The calls were made as follows: active = hit-call score of the fitted dose curve at least 0.9, where 1 is the maximum; inactive = score below 0.9.

Chain of E-selectin (Homo sapiens) (P16581 whole entry, looked up): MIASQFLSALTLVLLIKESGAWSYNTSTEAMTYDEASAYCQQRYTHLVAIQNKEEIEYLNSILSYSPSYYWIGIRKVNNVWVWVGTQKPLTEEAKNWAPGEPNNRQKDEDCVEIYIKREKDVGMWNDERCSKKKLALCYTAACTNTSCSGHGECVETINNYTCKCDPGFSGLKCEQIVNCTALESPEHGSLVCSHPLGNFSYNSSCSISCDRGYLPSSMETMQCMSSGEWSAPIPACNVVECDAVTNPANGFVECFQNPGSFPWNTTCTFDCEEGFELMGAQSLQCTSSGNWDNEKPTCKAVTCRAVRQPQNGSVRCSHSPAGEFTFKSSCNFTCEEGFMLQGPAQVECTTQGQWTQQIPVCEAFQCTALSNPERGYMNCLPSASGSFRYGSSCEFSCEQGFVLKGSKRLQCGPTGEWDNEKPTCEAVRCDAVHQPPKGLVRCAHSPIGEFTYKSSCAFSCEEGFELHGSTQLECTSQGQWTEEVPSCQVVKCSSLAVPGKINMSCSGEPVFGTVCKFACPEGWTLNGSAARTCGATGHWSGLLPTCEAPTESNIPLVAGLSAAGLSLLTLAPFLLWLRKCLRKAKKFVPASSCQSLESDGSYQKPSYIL

For orientation: AC50 means the concentration giving half of the maximal activity seen. In the case of `Clc1nc(Cl)c(Cl)c(Cl)c1Cl`, the result in test [1], in test [2], in [3], in test [4], in test [5] and in [6] was inactive. Moreover, the outcome in test [7], in test [8], in [9], in [10], in [11] and in [12] was inactive. Besides, the result in test [13] and in test [17] was inactive. In addition, the AC50 in test [14] is 30.4 µM (active); in test [15], 30.9 µM (active); in test [16], 32.7 µM (active); in test [18], 14.4 µM (active); in [19] it was 32.1 µM (active).

Take `O=C1CCC(N2C(=O)c3ccccc3C2=O)C(=O)N1` (stereo not drawn): the result in [1], in [2], in test [3], in test [4], in test [5] and in test [6] was inactive. Besides, the outcome in [7], in test [8], in test [9], in test [10], in test [11] and in test [12] was inactive. Besides, the result in test [13], in [20], in test [14], in test [15], in test [16] and in test [17] was inactive. In addition, the result in test [18] and in test [19] was inactive.

In the case of `NC(=O)NO`, the outcome in test [1], in test [2], in test [3], in [4], in test [5] and in test [6] was inactive. Moreover, the outcome in [7], in test [8], in test [9], in test [10], in [11] and in test [12] was inactive. The outcome in test [13], in test [14], in test [15], in test [16], in test [17] and in test [18] was inactive. Further, in test [19], the outcome was inactive.

The record behind these values is PubChem BioAssay (EPA / NIEHS).
